Test results taken from PubChem BioAssay (Tox21).
Records with an inconclusive call do not appear. The source made the active and inactive calls. Unless noted, calls come from the whole dose curve; as a rule, active = well fitted curve in the direction sought with a large enough effect in the repeat runs; inconclusive = weak or mixed curves; inactive = no such curve, though single readings can be large; an effect the other way counts as inactive or inconclusive.

What was measured:
[1] = qHTS assay to identify small molecule agonists of the vitamin D receptor (VDR) signaling pathway - cell viability counter screen (AID 743224); note: series mostly up to about 63 µM; % is set by controls: 0 for no effect and ±100 for the full control effect; nearly all actives have a fitted effect of over 50% in size
In short: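 Viability is measured in the same wells as the VDR-bla reporter assay: after 16 h compound treatment and 2 h substrate loading, CellTiter-Glo is added and luminescence read 30 min later.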

[2] = qHTS assay to identify small molecule antagonists of the vitamin D receptor (VDR) signaling pathway - cell viability counter screen (AID 743225); note: % is set by controls: 0 for no effect and ±100 for the full control effect; nearly all actives have a fitted effect of over 50% in size
In short: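 Viability counter screen run in the same wells as the beta-lactamase reporter assay: HEK 293T VDR-UAS-bla cells, 16 h compound exposure at 37C with 3 nM (final) 1-alpha,25-dihydroxyvitamin D3. CellTiter-Glo luminescence, 30 min, room temperature.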

[3] = qHTS assay to identify small molecule agonists of the NFkB signaling pathway - cell viability counter screen (AID 1159515; calls by dose curve; note: series mostly up to about 61 µM; % is set by controls: 0 for no effect and ±100 for the full control effect; nearly all actives have a fitted effect of over 55% in size)
In short: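 Multiplexed viability readout: after the 5 hr compound exposure and 1.5 hr FRET substrate step, CellTiter-Glo reagent went into the same NFkB-bla ME-180 wells; ATP luminescence was measured after 30 min at room temperature.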

[4] = qHTS assay to identify small molecule agonists of the endoplasmic reticulum stress response signaling pathway (AID 1159516; active = well fitted activation curve with a large enough effect in the signal ratio in the repeat runs, not every such curve was filed as active; the % refers to the signal ratio; note: % is set by controls: 0 for no effect and ±100 for the full control effect)
In short: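 Tox21 10K library screened in quantitative HTS format on ESRE-bla HeLa cells, a beta-lactamase reporter under ER stress response element control; 5 hr treatment, FRET read.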

[5] = qHTS assay to identify small molecule agonists of the endoplasmic reticulum stress response signaling pathway - cell viability counter screen (AID 1159517; calls by dose curve; note: series mostly up to about 61 µM; % is set by controls: 0 for no effect and ±100 for the full control effect; nearly all actives have a fitted effect of over 50% in size)
In short: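 ESRE-bla HeLa cells, 1,500 per well, seeded overnight then treated with compounds for 5 hr at 37 C. After the beta-lactamase read, viability in the same wells is measured by CellTiter-Glo luminescence after 30 min at room temperature.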

[6] = qHTS assay to identify small molecule antagonists of the retinoid-related orphan receptor gamma (ROR-gamma) signaling pathway - cell viability counter screen (AID 1159520); note: % is set by controls: 0 for no effect and ±100 for the full control effect; nearly all actives have a fitted effect of over 50% in size
In short: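 Tet-on ROR gamma CHO cells were given compounds for 2 hr, then doxycycline hyclate at 1 uM final, and incubated 16 hr at 37 C. Viability was measured as ATP content by CellTiter-Glo luminescence.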

[7] = molecular target: Nuclear receptor ROR-gamma (Homo sapiens) (UniProt P51449); test: qHTS assay to identify small molecule antagonists of the retinoid-related orphan receptor gamma (ROR-gamma) signaling pathway (AID 1159521)
In short: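 Luminescence readout (ONE-Glo, 30 min RT) after 16 h doxycycline induction; loss of signal scored as antagonism. CHO cells with TET-inducible RORγ and RORE-LUC reporter; compounds added 2 h before 1 uM final doxycycline.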

[8] = qHTS assay to identify small molecule agonists of the AP-1 signaling pathway - cell viability counter screen (AID 1159525; calls by dose curve; note: nearly all actives have a fitted effect of over 55% in size)
In short: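 AP-1-bla ME-180 cells in Opti-MEM with 0.5% dialyzed FBS, compound exposure 5 h at 37 C in 15-point titration. Viability read in the same wells as ATP content by CellTiter-Glo luminescence, normalised to tetra-n-octylammonium bromide and DMSO controls.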

[9] = qHTS assay to identify small molecule agonists of the AP-1 signaling pathway (AID 1159526; calls by dose curve; note: % is set by controls: 0 for no effect and ±100 for the full control effect)
[10] = qHTS assay to identify small molecule agonists of the RXR signaling pathway - cell viability counter screen (AID 1159529)
In short: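 Luminescence from CellTiter-Glo (30 min, RT) measured viability in the same wells as the beta-lactamase reporter readout. Cells: GeneBLAzer RXR-alpha HEK 293T, 2% charcoal-stripped FBS. Compound exposure 16 hr, 37 C.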

[11] = qHTS assay to identify small molecule antagonists of the retinoid acid receptor (RAR) signaling pathway - cell viability counter screen (AID 1159551); note: % is set by controls: 0 for no effect and ±100 for the full control effect; nearly all actives have a fitted effect of over 35% in size
In short: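 Cytotoxicity counter screen in C3RL4 cells: 6 h compound exposure with 1 uM retinol (final), viability from cellular ATP by luminescence.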

[12] = qHTS assay to identify small molecule agonists of the retinoic acid receptor (RAR) signaling pathway (AID 1159553); note: % is set by controls: 0 for no effect and ±100 for the full control effect
In short: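 Agonist activity was scored in C3RL4 cells bearing a retinoic acid response element luciferase construct. Cells were treated with compounds for 6 hr at 37 C, and luciferase signal was measured as luminescence.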

[13] = molecular target: Retinoic acid receptor RXR-alpha (Homo sapiens) (UniProt P19793); test: qHTS assay to identify small molecule agonists of the RXR signaling pathway (AID 1159527; calls by dose curve; note: % is set by controls: 0 for no effect and ±100 for the full control effect; nearly all actives have a fitted effect of over 35% in size)
Chain of Retinoic acid receptor RXR-alpha (Homo sapiens) (P19793 whole entry, looked up): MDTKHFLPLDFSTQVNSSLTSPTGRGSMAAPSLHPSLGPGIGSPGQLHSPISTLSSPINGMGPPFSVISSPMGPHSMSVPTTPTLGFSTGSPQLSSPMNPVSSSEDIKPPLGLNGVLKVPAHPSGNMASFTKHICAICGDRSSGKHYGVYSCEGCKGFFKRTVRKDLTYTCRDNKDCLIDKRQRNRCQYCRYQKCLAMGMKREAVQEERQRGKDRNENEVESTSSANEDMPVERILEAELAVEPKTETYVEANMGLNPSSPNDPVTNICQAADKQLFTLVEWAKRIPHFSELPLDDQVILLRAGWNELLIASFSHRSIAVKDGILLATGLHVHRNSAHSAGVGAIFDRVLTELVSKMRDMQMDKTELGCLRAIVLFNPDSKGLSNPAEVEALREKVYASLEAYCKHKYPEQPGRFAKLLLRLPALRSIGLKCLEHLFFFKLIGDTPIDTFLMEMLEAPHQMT
In short: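 Agonist mode; 9-cis retinoic acid positive control. HEK 293T UAS-bla reporter cells, 2% charcoal-stripped FBS, 16 hr compound exposure at 37 C/5% CO2. LiveBLAzer B/G FRET substrate 2 hr RT; ex 405, em 460/530 nm.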

[14] = qHTS assay to identify small molecule antagonists of the retinoic acid receptor (RAR) signaling pathway (AID 1159552)
In short: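 Luminescence from a RARE luciferase reporter in C3RL4 cells served as read-out. Cells received compounds together with 1 uM final retinol and incubated 6 hr at 37 C before detection reagent was added for 30 min at room temperature.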

[15] = qHTS assay to identify small molecule antagonists of the estrogen related receptor (ERR) signaling pathway - cell viability counter screen (AID 1224818);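 note: series mostly up to about 46 µM; viability measured after 17.5 h of compound exposure; % is set by controls: 0 for no effect and ±100 for the full control effect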
In short: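 Cells carrying the ERR pathway reporter were seeded and incubated for 6 hours before compound addition. After a 17.5-hour exposure at 37 C, live-cell protease activity was measured by CellTiter-Fluor fluorescence following 30 minutes of incubation.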

[16] = qHTS assay to identify small molecule antagonists of the estrogen related receptor signaling pathway with the pleiotropic PPARgamma coactivator (PGC) cell viability counter screen (AID 1224822)
In short: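 Seed PGC/ERR cells (2,000/well); incubate 6 h at 37 C/5% CO2; pin-transfer compounds in DMSO; incubate 17.5 h at 37 C; add CellTiter-Fluor; after 30 min read fluorescence.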

O=C(c1ccccc1O)c1ccccc1O
inactive: outcome [1] | outcome [2] | outcome [3] | outcome [4] | outcome [5] | outcome [6] | Potency [7] | outcome [8] | outcome [9] | Potency [10] | outcome [11] | Potency [12]

C=C[Si](OC(C)=O)(OC(C)=O)OC(C)=O
inactive: outcome [2] | outcome [3] | outcome [4] | outcome [5] | outcome [6] | Potency [7] | outcome [9] | Potency [13] | Potency [10] | outcome [11] | Potency [14]

O=S(=O)(O)c1cccc(S(=O)(=O)O)c1
inactive: outcome [2] | outcome [3] | outcome [4] | outcome [5] | outcome [6] | Potency [7] | outcome [8] | outcome [9] | Potency [10] | outcome [11]

CCCCCC(=O)OCCc1ccccc1
inactive: outcome [1] | outcome [3] | outcome [4] | outcome [5] | outcome [6] | Potency [7] | outcome [8] | outcome [9] | Potency [10] | outcome [11]

CC(C)(CCC(=O)O)C(=O)O
inactive: outcome [1] | outcome [2] | outcome [3] | outcome [4] | outcome [5] | outcome [6] | Potency [7] | outcome [8] | outcome [9] | Potency [10] | outcome [11]

CC[C@H]1OC(=O)[C@H](C)[C@@H](O[C@H]2C[C@@](C)(OC)[C@@H](O)[C@H](C)O2)[C@H](C)[C@@H](O[C@@H]2O[C@H](C)C[C@H](N(C)C)[C@H]2O)[C@](C)(OC)C[C@@H](C)C(=O)[C@H](C)[C@@H](O)[C@]1(C)O
inactive: outcome [1] | outcome [2] | outcome [3] | outcome [4] | outcome [5] | outcome [6] | Potency [7] | outcome [9] | Potency [13] | Potency [10] | outcome [11]

C[N+]12CCC(CC1)C(OC(=O)C(O)(c1ccccc1)c1ccccc1)C2 (centres undefined)
inactive: outcome [1] | outcome [2] | outcome [3] | outcome [4] | outcome [5] | outcome [6] | Potency [7] | outcome [9] | Potency [13] | Potency [10] | outcome [11] | Potency [12]

CC(=O)c1ccc2ccccc2c1
inactive: outcome [1] | outcome [2] | outcome [3] | outcome [4] | outcome [5] | outcome [6] | Potency [7] | outcome [9] | Potency [13] | Potency [10] | outcome [11]

CCCCCCC1CCC(=O)O1 (centres undefined)
inactive: outcome [1] | outcome [3] | outcome [4] | outcome [5] | outcome [6] | Potency [7] | outcome [9] | Potency [10] | outcome [11] | Potency [14]

CO[C@@]1(NC(=O)C(C(=O)O)c2ccc(O)cc2)C(=O)N2C(C(=O)O)=C(CSc3nnnn3C)CO[C@@H]21 (some centres undefined)
inactive: outcome [1] | outcome [2] | outcome [3] | outcome [4] | outcome [5] | outcome [6] | Potency [7] | outcome [8] | outcome [9] | Potency [10] | outcome [11] | Potency [14] | Potency [12]

CCN1CCOCC1
inactive: outcome [1] | outcome [2] | outcome [3] | outcome [4] | outcome [5] | outcome [6] | Potency [7] | outcome [9] | Potency [13] | Potency [10] | outcome [11] | Potency [14] | Potency [12]

NC(N)=NCCN1CCCCCCC1
inactive: activity change, negative = cytotoxicity [1] -13.4% [at 0.55 µM] | viability change, negative = cytotoxic [2] -3.67% [at 0.628 µM] | activity, negative = cytotoxic [3] -1.12% [at 0.628 µM] | activation [4] 2.69% [at 0.628 µM] | activity change, negative = cytotoxicity [5] -3.02% [at 0.628 µM] | activity, negative = cytotoxicity [6] 6.85% [at 0.349 µM] | activity change, negative = inhibition [7] 36.3% [at 0.35 µM] | activation [9] -7.76% [at 0.29 µM] | activation [13] 1.89% [at 0.29 µM] | activity change, negative = cytotoxicity [10] -2.51% [at 0.29 µM] | activity change, negative = cytotoxicity [11] -0.855% [at 0.349 µM] | activation [12] 0.885% [at 0.756 µM]

NC(CCC(=O)O)C(=O)O (centres undefined)
inactive: outcome [1] | outcome [2] | outcome [3] | outcome [4] | outcome [5] | outcome [6] | Potency [7] | outcome [8] | outcome [9] | Potency [10] | outcome [11]

CN(C)C(=O)Oc1cccc([N+](C)(C)C)c1
inactive: outcome [1] | outcome [2] | outcome [3] | outcome [4] | outcome [5] | outcome [6] | Potency [7] | outcome [9] | Potency [13] | Potency [10] | outcome [11] | Potency [12] | outcome [15] | outcome [16]

CCCCOC(=O)CCC(C)=O
inactive: outcome [2] | outcome [3] | outcome [4] | outcome [5] | outcome [6] | Potency [7] | outcome [8] | outcome [9] | Potency [10] | outcome [11] | Potency [14]

CCCCCCCCCCOc1cc2c(=O)c(C(=O)OCC)c[nH]c2cc1OCC
inactive: activity change, negative = cytotoxicity [1] -0.151% [at 5.95 µM] | viability change, negative = cytotoxic [2] -0.675% [at 6.95 µM] | activity, negative = cytotoxic [3] 6.37% [at 6.95 µM] | activation [4] 2.24% [at 6.95 µM] | activity change, negative = cytotoxicity [5] -7.49% [at 6.95 µM] | activity, negative = cytotoxicity [6] 2.58% [at 8.39 µM] | activity change, negative = inhibition [7] 36.6% [at 8.39 µM] | activation [9] 9.42% [at 6.97 µM] | activation [13] -0.304% [at 6.98 µM] | activity change, negative = cytotoxicity [10] -0.18% [at 6.97 µM] | activity change, negative = cytotoxicity [11] 1.07% [at 8.39 µM]

CCC(C(=O)NC(=O)NC(C)=O)c1ccccc1 (centres undefined)
inactive: outcome [1] | outcome [2] | outcome [3] | outcome [4] | outcome [5] | outcome [6] | Potency [7] | outcome [9] | Potency [13] | Potency [10] | outcome [11]
